Measurements: the supplement of paper PMC8728848
This is one part of a sample in which the strongest signals are shown more often than they occur.

Assays:
Assay in all cases: glycan array binding signal (z-score within array); higher = stronger binding
Conditions in all cases: glycan notation: IUPAC condensed, linker removed
[1] = biological target: Fuc(a1-2)Gal(b1-3)GalNAc(a1-3)[Fuc(a1-2)]Gal(b1-4)Glc
Outline: (§1)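 Glycan array data were curated from 3228 arrays in the Consortium for Functional Glycomics database and kept only where the protein sequence was available. Glycan names were converted to IUPAC-condensed notation, and columns mapping to the same glycan were averaged. The binding signal is a within-array Z-score, averaged across arrays of the same protein sequence at different concentrations or buffers and across linkers. Negative Z-scores can be read as non-binding.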

[2] = biological target: Fuc(a1-2)Gal(b1-3)[Fuc(a1-4)]GlcNAc(b1-2)Man(a1-3)[Fuc(a1-2)Gal(b1-3)[Fuc(a1-4)]GlcNAc(b1-2)Man(a1-3)]Man(b1-4)GlcNAc(b1-4)GlcNAc
Outline: as §1

[3] = biological target: Fuc(a1-2)Gal(b1-4)Fuc(a1-3)]GlcNAc(b1-2)Man(a1-3)[Fuc(a1-2)Gal(b1-4)[Fuc(a1-3)]GlcNAc(b1-2)Man(a1-6)]Man(b1-4)GlcNAc(b1-4)GlcNAc
Outline: as §1

[4] = biological target: Fuc(a1-2)Gal(b1-4)GlcNAc(b1-3)Gal(b1-4)GlcNAc
Outline: as §1

[5] = biological target: Fuc(a1-2)Gal(b1-4)GlcNAc(b1-3)Gal(b1-4)GlcNAc(b1-3)Gal(b1-4)GlcNAc
Outline: as §1

[6] = biological target: Fuc(a1-2)Gal(b1-4)GlcNAc(b1-3)[Fuc(a1-3)[Gal(b1-4)]GlcNAc(b1-6)]Gal(b1-4)Glc
Outline: as §1

[7] = biological target: Fuc(a1-2)[Gal(a1-4)]Gal(b1-4)GlcNAc
Outline: as §1

[8] = biological target: Fuc(a1-2)[GalNAc(a1-3)]Gal(b1-3)GalNAc(a1-3)[Fuc(a1-2)]Gal(b1-4)GlcNAc
Outline: as §1

[9] = biological target: Fuc(a1-2)[GalNAc(a1-3)]Gal(b1-3)GlcNAc(b1-6)GalNAc
Outline: as §1

[10] = biological target: Fuc(a1-3)[Gal(b1-4)]GlcNAc(b1-3)Gal(b1-3)[Fuc(a1-4)]GlcNAc
Outline: as §1

[11] = biological target: Gal(a1-4)Gal(b1-3)GlcNAc(b1-2)Man(a1-3)[Gal(a1-4)Gal(b1-3)GlcNAc(b1-2)Man(a1-6)]Man(b1-4)GlcNAc(b1-4)GlcNAc
Outline: as §1

Gal(b1-3)GalNAc(b1-3)Gal = biological target: Gal(b1-3)GalNAc(b1-3)Gal
Outline: as §1

[12] = biological target: Gal(b1-3)GlcNAc(b1-3)Gal(b1-4)Glc
Outline: as §1

[13] = biological target: Gal(b1-3)[Fuc(a1-4)]GlcNAc(b1-3)Gal(b1-3)[Fuc(a1-4)]GlcNAc
Outline: as §1

[14] = biological target: Gal(b1-4)GalNAc(a1-3)[Fuc(a1-2)]Gal(b1-4)GlcNAc
Outline: as §1

[15] = biological target: Gal(b1-4)GlcNAc(b1-2)[Gal(b1-4)GlcNAc(b1-4)]Man(a1-3)[Gal(b1-4)GlcNAc(b1-2)Man(a1-6)]Man(b1-4)GlcNAc(b1-4)GlcNAc
Outline: as §1

[16] = biological target: Gal(b1-4)GlcNAc(b1-3)Gal(b1-3)GalNAc
Outline: as §1

[17] = biological target: Gal(b1-4)GlcNAc(b1-3)Gal(b1-4)GlcNAc(b1-2)[Gal(b1-4)GlcNAc(b1-3)Gal(b1-4)GlcNAc(b1-6)]Man(a1-6)[Gal(b1-4)GlcNAc(b1-3)Gal(b1-4)GlcNAc(b1-2)Man(a1-3)]Man(b1-4)GlcNAc(b1-4)[Fuc(a1-6)]GlcNAc
Outline: as §1

[18] = biological target: Gal(b1-4)GlcNAc(b1-3)Gal(b1-4)GlcNAc(b1-3)Gal(b1-4)GlcNAc(b1-2)Man(a1-3)[Gal(b1-4)GlcNAc(b1-3)Gal(b1-4)GlcNAc(b1-3)Gal(b1-4)GlcNAc(b1-2)Man(a1-6)]Man(b1-4)GlcNAc(b1-4)GlcNAc
Outline: as §1

[19] = biological target: Gal(b1-4)GlcNAc(b1-3)Gal(b1-4)GlcNAc(b1-3)Gal(b1-4)GlcNAc(b1-2)[Gal(b1-4)GlcNAc(b1-3)Gal(b1-4)GlcNAc(b1-3)Gal(b1-4)GlcNAc(b1-6)]Man(a1-6)[Gal(b1-4)GlcNAc(b1-3)Gal(b1-4)GlcNAc(b1-3)Gal(b1-4)GlcNAc(b1-2)Man(a1-3)]Man(b1-4)GlcNAc(b1-4)[Fuc(a1-6)]GlcNAc
Outline: as §1

[20] = biological target: Gal(b1-4)GlcNAc(b1-3)Gal(b1-4)GlcNAc(b1-6)[Gal(b1-3)]GalNAc
Outline: as §1

[21] = biological target: Gal(b1-4)GlcNAc(b1-3)[GlcNAc(b1-6)]Gal(b1-4)GlcNAc
Outline: as §1

Gal3S(b1-4)Glc6S = biological target: Gal3S(b1-4)Glc6S
Outline: as §1

[22] = biological target: Gal3S(b1-4)[Fuc(a1-3)]Glc6S
Outline: as §1

Gal3S4S(b1-4)GlcNAc = biological target: Gal3S4S(b1-4)GlcNAc
Outline: as §1

GalNAc(a1-3)Gal = biological target: GalNAc(a1-3)Gal
Outline: as §1

[23] = biological target: GalNAc(a1-3)GalNAc(b1-3)Gal(a1-4)Gal(b1-4)Glc
Outline: as §1

[24] = biological target: GalNAc(b1-3)Gal(a1-4)Gal(b1-4)GlcNAc(b1-3)Gal(b1-4)Glc
Outline: as §1

Glc(a1-4)Glc = biological target: Glc(a1-4)Glc
Outline: as §1

Glc(a1-6)Glc(a1-6)Glc = biological target: Glc(a1-6)Glc(a1-6)Glc
Outline: as §1

B1: Epa11 (Candida glabrata) (protein)
chain: MGSSHHHHHHSSGLVPRGSHMASSNAPNYPVGCSPSVGTQLTPGLSLEVYAYPMDGNNGYCWNATYKDPEFPRSGYLKNKLLGKADGVVGPLNFLAKNKDCSPKVDTLPAGFNFPQPITVTNFTMVLFGYLAPKQSGKYTFKLLADDLLLLNLGATNAFDCCNREATKNNLGEFLAYNLWPNQDKNVTVYLEKGVYYPLRLFFNNRDGGSQLDFSYYFNDSPAPLTDFSGMFFSVPDGAECPARI
- glycan array binding signal (z-score) [1]: -0.518
- glycan array binding signal (z-score) [2]: -0.183
- glycan array binding signal (z-score) [3]: 2.88
- glycan array binding signal (z-score) [4]: -0.92
- glycan array binding signal (z-score) [5]: -0.015
- glycan array binding signal (z-score) [6]: 0.437
- glycan array binding signal (z-score) [7]: 0.294
- glycan array binding signal (z-score) [8]: -0.24
- glycan array binding signal (z-score) [9]: -0.276
- glycan array binding signal (z-score) [10]: -0.232
- glycan array binding signal (z-score) [11]: 1.7
- glycan array binding signal (z-score) (Gal(b1-3)GalNAc(b1-3)Gal): -0.185
- glycan array binding signal (z-score) [12]: -0.214
- glycan array binding signal (z-score) [13]: 2.35
- glycan array binding signal (z-score) [14]: -0.453
- glycan array binding signal (z-score) [15]: -0.412
- glycan array binding signal (z-score) [16]: -0.415
- glycan array binding signal (z-score) [17]: 1.98
- glycan array binding signal (z-score) [18]: 2.67
- glycan array binding signal (z-score) [19]: 1.94
- glycan array binding signal (z-score) [20]: 1.77
- glycan array binding signal (z-score) [21]: -0.836
- glycan array binding signal (z-score) (Gal3S(b1-4)Glc6S): 0.304
- glycan array binding signal (z-score) [22]: 1.71
- glycan array binding signal (z-score) (Gal3S4S(b1-4)GlcNAc): -0.9
- glycan array binding signal (z-score) (GalNAc(a1-3)Gal): -0.428
- glycan array binding signal (z-score) [23]: -0.437
- glycan array binding signal (z-score) [24]: -0.094
- glycan array binding signal (z-score) (Glc(a1-4)Glc): -1.42
- glycan array binding signal (z-score) (Glc(a1-6)Glc(a1-6)Glc): -0.516
